By inhibition is commonly meant the change of the read-out against control, counted positive when it falls.

Each structure is given as a SMILES string. Out of some 370,000 compounds screened, about 2,300 (0.62%) were called active. This is one part of a sample in which actives are shown more often than they occur.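 How the source made its calls: active means inhibition above a per-campaign cutoff equal to the mean of compounds falling between control-based bounds plus 3 SD (cut at about 20% in these data); inactive means the rest.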

Sequence of Disintegrin and metalloproteinase domain-containing protein 10 (Homo sapiens) (O14672 214-748 limits assumed): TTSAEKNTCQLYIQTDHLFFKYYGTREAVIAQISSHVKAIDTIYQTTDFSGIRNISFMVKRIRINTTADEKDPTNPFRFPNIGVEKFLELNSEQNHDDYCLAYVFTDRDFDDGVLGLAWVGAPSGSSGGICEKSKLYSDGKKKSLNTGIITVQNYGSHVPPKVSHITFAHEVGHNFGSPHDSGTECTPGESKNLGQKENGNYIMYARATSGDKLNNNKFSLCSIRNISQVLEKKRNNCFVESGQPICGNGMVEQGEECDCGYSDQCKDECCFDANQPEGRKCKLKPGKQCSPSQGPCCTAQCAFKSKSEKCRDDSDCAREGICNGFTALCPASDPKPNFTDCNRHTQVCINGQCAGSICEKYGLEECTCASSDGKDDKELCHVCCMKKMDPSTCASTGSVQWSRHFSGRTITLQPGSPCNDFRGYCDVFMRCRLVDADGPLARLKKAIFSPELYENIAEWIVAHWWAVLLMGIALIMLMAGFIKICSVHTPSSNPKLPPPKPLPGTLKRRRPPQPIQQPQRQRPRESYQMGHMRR

This assay addresses Disintegrin and metalloproteinase domain-containing protein 10 (Homo sapiens) (UniProt O14672). The assay is described as follows: blockers of ADAM10 peptide cleavage – biochemical, QFRET, HTS, primary screen (AID 720582).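 Further: 0% = DMSO wells while the 100% control is not disclosed.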 The conditions noted are these: recombinant ADAM10, EDANS/DABCYL FRET peptide cleavage, 3 h; at 7 µM; hits give high values.
Take `C[C@H](NC(=O)c1nc[nH]c1C(=O)NCC(=O)OC(C)(C)C)c1ccccc1`: the inhibition was 4.61% (inactive).
Next, `O=C(CSCc1ccc(Br)cc1)Nc1ccc(S(=O)(=O)N2CCCCCC2)cc1`: 24.1% (active); `CCOc1ccc(NC(=O)COc2ccc(S(=O)(=O)N3CCCC3)cc2)cc1`: 4.99% (inactive); `Cc1nc(CNc2ncnc3ccc(-c4ccc5c(c4)OCO5)cc23)cs1`: -136% (inactive).
For `O=C1CCC2(CCC(c3ccc(Cl)cc3)CC2)N1CCO` (stereo not drawn) the value was -9.03% (inactive).
Next, `O=C(CSc1nnc(COc2ccccc2)n1Cc1ccco1)c1ccc2ccccc2c1`: 9.91% (inactive); `COc1ccc(-n2c(COc3ccccc3)nnc2SCC(=O)Nc2ccc3c(c2)OCO3)cc1`: 2.97% (inactive).
For `Cc1cc(O)ccc1-c1cc(C(=O)NCc2cc(C(F)(F)F)cc(C(F)(F)F)c2)[nH]n1`, the inhibition was 20.5% (active).
For `CCCn1nnnc1NCc1ccc(OC)cc1` the value was 0.98% (inactive).
Next, `Cc1ccc(NC(=O)c2nc[nH]c2C(=O)N[C@@H](CCCCNC(=O)OC(C)(C)C)C(=O)OC(C)(C)C)cc1`: 22.4% (active); `COc1ccc(C(=O)NNc2cc(C)nc(NNC(=O)c3ccc(OC)cc3)n2)cc1`: -1.03% (inactive).
For `CN(CCO)c1cccc2c1S(=O)(=O)N(Cc1cn(Cc3ccc(C(F)(F)F)cc3)nn1)Cc1ccccc1O2` the value was -6.76% (inactive).
`CCC(=O)Nc1ccc2c(c1)C(=O)N(C)[C@H]1CC[C@H](CC(=O)NCCOC)O[C@@H]1CO2`: the inhibition was 2.62% (inactive).
On to `COc1ccc(-n2c(SCC(=O)Nc3ccc(C)c(Cl)c3)nc3ccccc3c2=O)cc1`, for which the inhibition was -4.98% (inactive).
For the molecule `COc1ccnc(NC(=S)N2CCN(c3ncc(C(F)(F)F)cc3Cl)CC2)c1`, the inhibition was -1.47% (inactive).
On to `Cc1ccc(C)c(NC(=O)c2ccc(OC(=O)c3ccco3)cc2)c1`, for which the inhibition is 0.79% (inactive).
For `NS(=O)(=O)c1ccc(NC(=O)COC(=O)C2(c3ccc(F)cc3)CCCC2)cc1` the value was 13% (inactive); for `Cc1cnc(C(=O)OCc2c(C)cc(C(C)(C)C)cc2C)cn1`, 21.7% (active).
For `O=C(c1c[nH]c2ccccc12)N1CCC(Oc2cccnc2)CC1` the value was 1.42% (inactive).
As to `COc1ccc(NC(=S)NCC2CCN(c3ccc(OC)cc3)C2)cc1` (stereo not drawn), the inhibition is 7.62% (inactive).
Regarding `O=C1CC(c2ccc3c(c2)OCO3)N=C2N(CC3CC3)C/C(=C/c3ccccc3)N12` (stereo not drawn), the inhibition is -2.63% (inactive).
For the molecule `COc1ccc(-n2c(COc3ccc(C)cc3)nnc2SCC(=O)Nc2ccc(Oc3ccccc3)cc2)cc1`, the inhibition is -2.63% (inactive).
Next, `Cc1ccc(NC(=O)c2cc(C)nn2-c2ccccc2)c(C)c1`: 1.23% (inactive); `O=S(=O)(c1cccc(S(=O)(=O)N2CCC(n3nnc4ccccc43)CC2)c1)N1CCCCC1`: 20.5% (active); `COc1ccc(Cl)cc1NC(=O)CN(C)C(=O)c1ccc2n[nH]nc2c1`: -4.74% (inactive).
Next, `CCOc1cc(/C=N/NC(=O)c2cc(-c3ccccc3)nc3ccccc23)ccc1O`: 22.1% (active); `O=C(C(=O)N1CCC(CNS(=O)(=O)Cc2ccccc2)CC1)c1cc2ccccc2o1`: 0.44% (inactive); `C=CCC[C@H](Cc1ccc(F)cc1)C(=O)OC[C@H](C)NC(=O)[C@H](CC=C)CC(=O)N(CCO)Cc1ccccc1`: 7.82% (inactive).
Next, `O=C(COC(=O)Cc1ccc(Br)cc1)Nc1ccc(N2CCOCC2)cc1`: -15.2% (inactive).
For `CSCCC1NC2(C(=O)Nc3ccc(Cl)cc32)[C@@H]2C(=O)N(C3CCCC3)C(=O)[C@H]12` (stereo partly drawn), the inhibition is 11.7% (inactive).
Turning to `COC(=O)c1cccc(Cn2ccc3ccc(-c4ccc5ccn(C(=O)c6ccccc6C)c5c4)cc32)c1`, the inhibition is -41.7% (inactive).
Next, `O=C(O)COc1ccc(/C=N/O)cc1Br`: 3.83% (inactive).
`CCC(CO)Nc1cccc2c1S(=O)(=O)N(Cc1cn(Cc3ccccc3C(F)(F)F)nn1)Cc1ccccc1O2` (stereo not drawn): the inhibition is -15.3% (inactive).
Consider `COc1ccc(C(=O)COC(=O)c2c(C)noc2C)cc1Cl`, for which the inhibition is 3.87% (inactive).
For `CC1(C(=O)NCc2ccc3c(c2)OCO3)CCN1C(=O)Cc1cccc2ccccc12` (stereo not drawn) the value was -4.08% (inactive).
For the molecule `CCOC(=O)c1csc(NC(=O)Nc2cccc(OC)c2)n1`, the inhibition is 0.5% (inactive).
With `N#Cc1nc(Cc2cccc3ccccc23)oc1NCc1ccc2c(c1)OCO2`, the inhibition was 22.7% (active).
Turning to `C[C@H]1CCC/C=C/C(=O)c2c(O)cc(O)cc2CC(=O)O1`, the inhibition was -6.63% (inactive).
Regarding `C=C(C)C1CC23C(=O)C4(C(=O)c5ccccc5)C[C@@]5(C)CCC(CC2C1(C)C)(C4=O)C35OC` (stereo partly drawn), the inhibition was -9.26% (inactive).
Turning to `Nn1c(SCC(=O)Nc2cccc3ccccc23)nnc1-c1cc(-c2ccc(F)cc2)n[nH]1`, the inhibition was -0.59% (inactive).
Next, `CNC(=O)c1[nH]cnc1C(=O)N[C@@H](CC(C)C)C(=O)OCc1ccccc1`: -0.66% (inactive); `Cn1c(CNc2nc(-c3ccccc3)cs2)nnc1SCC(=O)c1ccccc1`: 35% (active); `FC(F)(F)c1cccc(NC(=S)OC2CCC23CCC(c2ccccc2)CC3)c1` (stereo not drawn): 10.3% (inactive).
`O=C1c2ccccc2C(=O)N1CCOc1ccc(F)cc1`: the inhibition was 0.68% (inactive).
For `Cc1cc(C)cc(OCC(=O)O/N=C(\N)Cc2ccc([N+](=O)[O-])cc2)c1` the value was 6.24% (inactive); for `O=C(N[C@@H](Cc1c[nH]c2ccccc12)C(=O)O)OCC1c2ccccc2-c2ccccc21`, -1.67% (inactive); for `COc1ccc([C@@H]2[C@@H]3C(=O)N(C(C)(C)C)C(=O)[C@@H]3[C@]3(Cc4ccccc4)C(=O)N(c4cccc(Br)c4)C(=O)N23)cc1`, 33.4% (active).
Take `Cc1sc2nc(SCC(=O)c3ccc(O)c(O)c3)n(Cc3ccco3)c(=O)c2c1C`: the inhibition is 15.9% (inactive).
Regarding `COc1ccc(NC(=O)COC(=O)CNC(=O)C2CCCCC2)cc1`, the inhibition was -0.81% (inactive).
For `COc1ccc(N2C(=O)C(CC(=O)Nc3ccccc3)N(Cc3ccc(OC)c(OC)c3)C2=O)cc1` (stereo not drawn) the value was 0.53% (inactive); for `CCC(=O)OCc1c(C(F)(F)F)nn(C)c1Oc1cccc(C(F)(F)F)c1`, -6.05% (inactive).
Regarding `CC(C)(C)CN1C(=O)C(=O)NC[C@H]1Cc1cccc2ccccc12`, the inhibition is -16.5% (inactive).
On to `Cc1ccc(OCc2nnc(SC/C=C/c3ccccc3)n2Cc2ccco2)cc1`, for which the inhibition was 21.3% (active).
Consider `CCCOc1ccc(F)cc1-c1cc(C(=O)NCc2ccc(F)cc2)[nH]n1`, for which the inhibition is 15.3% (inactive).
In the case of `COc1ccc(OCC(=O)OCC(=O)Nc2ccc(S(=O)(=O)N3CCCCC3)cc2)cc1`, the inhibition was -5.59% (inactive).
Next, `Cc1ccc(CC(=O)Nc2ccc(S(=O)(=O)N3CCOCC3)cc2)cc1C`: 9.05% (inactive).
For `O=C(NC1CCC1)c1ccc(C#CC2CC2)cn1`, the inhibition was -7.03% (inactive).
For `COc1cccc(NC(=O)CN2CCN(c3nc(-c4cccc(OC)c4)cs3)CC2)c1` the value was 21.4% (active).
On to `Cc1ccc(C)c(NC(=S)NNC(=O)c2csc(C)c2)c1`, for which the inhibition was 24.9% (active).
For `O=C(NN1C(=O)C2C3C=CC(C4CC34)C2C1=O)c1ccc(Cl)cc1` (stereo not drawn) the value was -2.31% (inactive); for `C[C@H]1CN(c2ccc(Br)cc2)C(=O)[C@@H]1CC(=O)Nc1ccc(Br)cc1`, -2.69% (inactive); for `CC(CCN1CCC(C(O)(c2ccccc2)c2ccccc2)CC1)Oc1ccc([N+](=O)[O-])cc1Cl` (stereo not drawn), 14.3% (inactive).
For `Cc1ccc(N(NC(=O)C(C)(C)O)C(=O)c2ccccc2)cc1C` the value was 87.5% (active).
For `O=C(CSc1nc2ccccc2nc1N1CCCCC1)N1CCN(S(=O)(=O)c2cccc([N+](=O)[O-])c2)CC1` the value was -10.6% (inactive); for `O=C(CSc1nnc(-c2cccc(Cl)c2)n1Cc1ccco1)Nc1ccc(OCc2ccccc2)cc1`, 7.99% (inactive).
Regarding `COc1ccc(C(N)c2csc(NC(=O)Nc3cccc(C(F)(F)F)c3)n2)cc1` (stereo not drawn), the inhibition is 25.5% (active).
Regarding `Cc1ccc(-c2nnc(SCC(=O)Nc3ccc(Oc4ccccc4)cc3)n2Cc2ccco2)cc1`, the inhibition was 17.8% (inactive).
Next, `CCS(=O)(=O)Nc1ccc(C2=NN(S(=O)(=O)c3ccc(F)cc3)C(c3ccco3)C2)cc1` (stereo not drawn): 4.53% (inactive); `S=c1[nH]nc(CSCc2ccc(Cl)cc2Cl)n1-c1ccccc1`: 15.5% (inactive).
Next, `COc1cc(C2C(C(=O)c3ccco3)=C(O)C(=O)N2c2cc(C)on2)ccc1OCc1ccccc1` (stereo not drawn): -2.12% (inactive); `C#CCN([C@H](C(=O)OC)C(C)CC)S(=O)(=O)c1ccccc1Br` (stereo partly drawn): 5.73% (inactive); `C=CCC[C@@H](Cc1ccc(F)cc1)C(=O)O[C@H](CNC(=O)[C@H](CC=C)CC(=O)N(CCO)Cc1ccccc1)c1ccccc1`: 31.3% (active).
Turning to `Cc1cc(C)n2ncc(C(=O)Nc3ccc4c(c3)OCCO4)c2n1`, the inhibition is -3.85% (inactive).
For `O=C(OC12CCCN(C1)/C(=C/c1ccccc1)C2)c1ccco1` (stereo not drawn), the inhibition is 8.44% (inactive).
For `COc1ccc(CCNC(=O)CSc2nc3c([nH]2)c(=O)n(C)c(=O)n3C)cc1` the value was -8.76% (inactive); for `COC(=O)[C@@]12C[C@@H](CC(=O)NCCCCc3ccccc3)C(=O)N(CCc3ccc(OC)c(OC)c3)C1=CCC(C)(C)C2`, 20.4% (active); for `O=C(O)c1cc(S(=O)(=O)N(Cc2ccccc2)c2ccccc2)ccc1Cl`, 2.05% (inactive).
For `COc1cc(/C=C/c2ccc(/C=C/c3cc(OC)c(OC)c(OC)c3)cc2)cc(OC)c1OC` the value was -373% (inactive).

The values are drawn from PubChem BioAssay AID720582 (The Scripps Research Institute Molecular Screening Center, 2013).
